About 83,000 compounds went through this panel and 20% of them were active in at least one assay; those are over-represented in the sample as a whole.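 Results are percent growth after 48 hours of single-concentration exposure. 100 means growth as in untreated cells, lower positive values show inhibition; negative values down to -100 show cell death.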 Unmarked numbers belong to inactive results. Calls of active or inactive are those of the source. Rule for the calls: active = growth percent below 10; inactive = the rest.
How the values were obtained:
Assay in all cases: NCI-60 one-dose screen, 48 h (100 = growth as untreated, 0 = no growth, -100 = all killed)
Settings in all cases: 10 µM unless noted
NCI-H23 lung = tested on: NCI-H23 lung
NCI-H226 lung = tested on: NCI-H226 lung
NCI-H322M lung = tested on: NCI-H322M lung
HOP-62 NSCLC = tested on: HOP-62 NSCLC
NCI-H460 lung = tested on: NCI-H460 lung
A549/ATCC NSCLC = tested on: A549/ATCC NSCLC
786-0 renal = tested on: 786-0 renal
COLO 205 colon = tested on: COLO 205 colon
DU-145 prostate = tested on: DU-145 prostate
K-562 leukemia = tested on: K-562 leukemia
MALME-3M melanoma = tested on: MALME-3M melanoma
MDA-MB-231 breast = tested on: MDA-MB-231 breast
RXF 393 renal = tested on: RXF 393 renal
SF-268 CNS = tested on: SF-268 CNS
SF-295 CNS = tested on: SF-295 CNS
SF-539 CNS = tested on: SF-539 CNS
UACC-257 melanoma = tested on: UACC-257 melanoma
M14 melanoma = tested on: M14 melanoma
NCI-H522 lung = tested on: NCI-H522 lung

| SMILES | growth (NCI-H23 lung) | growth (NCI-H226 lung) | growth (NCI-H322M lung) | growth (HOP-62 NSCLC) | growth (NCI-H460 lung) | growth (A549/ATCC NSCLC) | growth (786-0 renal) | growth (COLO 205 colon) | growth (DU-145 prostate) | growth (K-562 leukemia) | growth (MALME-3M melanoma) | growth (MDA-MB-231 breast) | growth (RXF 393 renal) | growth (SF-268 CNS) | growth (SF-295 CNS) | growth (SF-539 CNS) | growth (UACC-257 melanoma) | growth (M14 melanoma) | growth (NCI-H522 lung) |
| --- | --- | --- | --- | --- | --- | --- | --- | --- | --- | --- | --- | --- | --- | --- | --- | --- | --- | --- | --- |
| CC(C)=CC[C@@H]1CC2(CC=C(C)C)C(=O)C(OC3(C(=O)c4ccccc4)C(=O)C4(CC=C(C)C)C[C@@H](CC=C(C)C)C(C)(C)C(CC=C(C)C)(C4=O)C3=O)(C(=O)c3ccccc3)C(=O)C(CC=C(C)C)(C2=O)C1(C)C (stereo partly drawn) | 10.3% | -4.96% (active) | 3.49% (active) | 0.307% (active) | -9.89% (active) | 6% (active) | 11.6% | -22.3% (active) | 2.13% (active) | 4.86% (active) | -28.8% (active) | -11.3% (active) | 4.28% (active) | 14.5% | -13.4% (active) | -18.5% (active) | -19.7% (active) | -2.59% (active) |  |
| CCOC(=O)c1cc(C(=O)OCC)c(C)nc1C | 102% | 105% | 106% | 102% | 111% | 101% | 106% | 109% | 109% | 91.4% | 104% | 107% | 117% | 108% | 107% | 103% | 107% | 111% |  |
| CCCCCCCCCCCCNC(=O)N[C@H](C(=O)N[C@H]1/C=C/OCCNC(=O)/C=C/[C@H](C(C)C)NC1=O)C(C)C | 60.4% | -3.01% (active) | 97.1% | 76.7% | 82.6% | 94.7% | 99.8% | 103% | 66.9% |  | 71% | 81.2% | 83.6% | 46.2% | 95.2% | 54.6% | 93.1% | 87.2% |  |
| CSc1ccc(/C=C2\C=C(CC(=O)NCc3ccc(C(=O)c4ccccc4)cc3)c3cc(F)ccc32)cc1 | -23.2% (active) | -40.8% (active) | 39.4% | -7.82% (active) | -43.7% (active) | -0.932% (active) | -25.7% (active) |  | -34.3% (active) |  | 49.3% | -7.54% (active) | -34.1% (active) | 1.28% (active) | -20.2% (active) | -36.2% (active) | 55.2% | -33.2% (active) | -38.5% (active) |
| O=C1OCC2=C1C(c1ccccc1)c1cc3c(cc1N2CCO)OCO3 (stereo not drawn) | 42.5% | 49% | 85.8% | 40.3% | -3.16% (active) | 58.7% | 32.1% | -8.27% (active) | 69.4% |  | 50% | 52.2% | 24.8% | 49% | -12.8% (active) | -0.802% (active) | 58.3% | 3.99% (active) |  |
| COc1cc(C2CC(=O)Nc3c2cnn3C)cc(OC)c1OC (stereo not drawn) | 108% | 104% | 100% | 98.2% | 117% | 107% | 103% |  | 108% |  | 97.7% | 118% | 124% | 112% | 105% | 103% | 101% | 103% | 101% |
| O=C1Nc2ccc(Br)cc2/C1=N/c1nc(-c2ccccc2)cs1 | 92.4% | 75.7% | 88% | 53.8% | 90.9% | 80.3% | 85.2% | 94.7% | 89.3% | 82.4% | 101% | 77% | 91.7% | 79.5% | 102% | 98.6% | 78.2% | 87.5% |  |
| CC(=O)Nc1c(Br)cc2c(c1Br)Cc1cc(Br)ccc1-2 | 72.8% | 85% | 88.2% | 29.1% | 38.8% | 20.8% | 87% | 35% | 91.9% | 80.5% | 99.2% | 51.1% | 92% | 69.9% | -18.8% (active) | 86.5% | 89.1% | 62.4% |  |
| CC(=O)Oc1ccccc1C(=O)Nc1ncc([N+](=O)[O-])s1 | 6.3% (active) | 63.5% | 10.8% | 67.1% | 13.4% | 51.2% | -11.4% (active) | 93.2% | 32.1% | -8.68% (active) | -10.6% (active) | 26.9% | 54.5% | 18.7% | 9.28% (active) | 39.5% | 39.2% | 14.6% |  |

Source: PubChem BioAssay (NCI)
